Where “and” joins values, the source holds several entries; their conditions need not be identical. Equal values may be shown once. The campaign covered roughly 220,000 compounds. About 16,000 (7.3%) were called active. Roughly 25% stayed inconclusive and do not appear here. The sample holds actives, similar compounds and a random draw of the others, so the mix is not that of the screen. The call rests on the fitted dose curve; in most records, active means well fitted inhibition curve with a large enough effect (not every such curve was filed as active); inconclusive means small, poorly fitted or top-dose-only effect, or another doubt; inactive means no such curve, though single readings can be large or run the other way. Some compounds were tested as several samples or in several runs, with calls that do not always agree.
target: Aldehyde dehydrogenase 1A1 (Homo sapiens) (UniProt P00352); assay: qHTS Assay for Inhibitors of Aldehyde Dehydrogenase 1 (ALDH1A1); conditions: Purified ALDH1A1, NADH fluorescence, propionaldehyde substrate; series mostly up to 75.3 µM; activity, negative = inhibition: at the top concentration;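 on activity, negative = inhibition: plate controls were no enzyme wells and a reference inhibitor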
Potency means the concentration at half of the fitted maximal effect.

Sequence of Aldehyde dehydrogenase 1A1 (Homo sapiens) (P00352 whole entry, looked up): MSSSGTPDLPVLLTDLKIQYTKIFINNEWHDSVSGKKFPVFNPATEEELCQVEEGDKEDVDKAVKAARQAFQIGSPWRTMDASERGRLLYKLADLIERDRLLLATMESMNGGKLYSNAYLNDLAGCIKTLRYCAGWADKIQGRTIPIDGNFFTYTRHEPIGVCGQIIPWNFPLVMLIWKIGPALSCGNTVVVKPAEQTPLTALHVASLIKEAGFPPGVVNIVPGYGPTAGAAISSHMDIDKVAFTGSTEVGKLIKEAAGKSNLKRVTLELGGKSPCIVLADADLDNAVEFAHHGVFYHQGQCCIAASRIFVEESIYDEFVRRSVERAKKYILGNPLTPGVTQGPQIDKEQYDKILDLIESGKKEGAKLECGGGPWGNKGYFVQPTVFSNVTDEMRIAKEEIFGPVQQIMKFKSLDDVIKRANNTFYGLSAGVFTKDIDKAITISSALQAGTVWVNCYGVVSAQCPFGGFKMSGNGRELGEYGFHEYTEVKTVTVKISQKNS

activity, negative = inhibition, inactive:
CC(C)Oc1ccc(CCc2nnc(SCC(=O)O)n2-c2ccccc2)cc1 -1.79%
CCCCSc1nc2ccccc2[nH]1 -4.29%
CC1(C)CC(CC(=O)O)C(=O)O1 (centres undefined) -1.05%
COc1cc(C(=O)N2C(=O)c3cccc(N)c3C2=O)cc(OC)c1OC -4.58%
CC(Sc1nc2c([nH]c3ccccc32)c(=O)n1C)c1ccccc1 (centres undefined) -5.21%
CC(=O)N(CN1C(=O)C2C3C=CC(C3)C2C1=O)c1cccc(Cl)c1 (centres undefined) 0.697%
CCN1CCN(C(=O)CN(C)S(=O)(=O)c2ccc3ccccc3c2)CC1 -8.69%
O=C(CN1CCN(c2ncccn2)CC1)Nc1ccccc1C(F)(F)F 3.02%
CC(=O)N1N=C(c2ccccc2)OC1c1cccnc1 (centres undefined) -7.83%
COc1ccc(-c2ccc(OC(=O)NC3CCS(=O)(=O)C3)cc2)cc1 (centres undefined) 8.45%
COC(=O)c1ccc(/C=N/OCC(=O)Nc2cc(F)ccc2F)cc1 -9.21%
COC(=O)CCNc1ccc2c(c1)OCCO2 1.06%
CCCc1cc(-c2n[nH]c(=S)n2CC)c2ccccc2n1 -0.903%
Cc1cccc(C(=O)Nc2ccccc2N2CCN(c3ccc(F)cc3)CC2)c1 -8.56%
CNCC(O)CN1CCN(c2ccccc2OC)CC1 (centres undefined) 3.3%
COCCN(CCOC)S(=O)(=O)c1ccc(/C(O)=C(\C#N)c2nc3ccccc3[nH]2)cc1 2.62%
O=C(Oc1cccc(O)c1)C1CCCCC1 3.69%
CCOC(=O)C(C)Sc1nnc(CSc2nc3nc(C)cc(C)n3n2)o1 (centres undefined) 12.7%
CCc1ccc2c(c1)C(c1ccc([N+](=O)[O-])cc1)=NNC(c1ccccc1)=N2 0.978%
Cc1cccc(C)c1NC(=O)CNC(=O)Cc1ccc(Br)cc1 7.71%
Cc1ccnc(SCC(N)=O)n1 4.55%
O=C(/C=C/c1ccc(F)cc1)NCCNC(=O)/C=C/c1ccc(F)cc1 10.5%
COC(=O)C(NS(=O)(=O)c1ccc(F)cc1)c1ccccc1 (centres undefined) 1.82%
COC(=O)c1cc(=O)n(-c2c(Cl)cc(C(F)(F)F)cc2Cl)[nH]1 -14.8%
CC(=O)c1ccc(NC(=O)CSC(=S)N2CCCC2)cc1 -1.69%
COc1ccc(OCC(=O)NCCc2ccc(S(N)(=O)=O)cc2)cc1 38.9%
O=C(CCC(=O)OCc1ccc(Cl)cc1)Nc1ccccc1 -1.17%
CC(=O)N/N=C(\C)c1ccc(Br)cc1Br 12%
O=C1c2ccccc2C(=O)N1CCCSc1ccccc1 -6.74% [at 13.5 µM]
CC1CCCN(CC(O)COCc2ccccc2)C1 (centres undefined) -2.88%
CC1COc2ccccc2N1C(=O)c1cccnc1Cl (centres undefined) -3.66%
CCOc1ccc(N2CC(C(=O)NCCN3C(=O)S/C(=C\c4cccnc4)C3=O)CC2=O)cc1 (centres undefined) -7.75%
CCN(CCCNC(=O)CSc1cc(=O)n(C)c2cc(Cl)ccc12)Cc1ccccc1 -4.41%
Cc1ccc(C(=O)O)cc1NC(=O)c1ccc(Cn2nc(C)c(Cl)c2C)o1 -5.73%
CCOC(=O)C1CCN(C(=O)Nc2ccc(Cl)cc2)CC1 8.47%
O=c1cc(N2CCCCC2)c(-c2ccccc2)nn1Cc1cccc(F)c1 -6.56%
COCCN(Cc1nc(-c2ccc(C(F)(F)F)cc2)no1)C(C)C -1.16%
O=C(O)c1ccccc1-c1ccccc1C(=O)NCc1cccnc1 -2.71%
CC1(C)CC(=O)C=C(N2CCOCC2)C1 -1.31%
CC(=O)c1cccc(NC(=O)[C@@H](NC(N)=O)C(C)C)c1 2.32%
Cc1cc(C(=O)COC(=O)CNC(=O)c2ccc(F)cc2)c(C)n1Cc1ccco1 -8.91%
COc1ccc(NS(=O)(=O)c2ccc(NC(=S)NC(=O)/C=C/c3ccc(C)cc3)cc2)nn1 -5.99%
CN(C)c1nccc(NCc2ccccc2)c1C#N -5.36%
CC(=O)/C(C)=N/O 4.95%

Potency, active:
COc1ccc(C)cc1-n1nnnc1SCC(=O)c1cc(C)n(Cc2ccco2)c1C 15.8 µM
CC(=O)NC(=S)NNC(=O)c1ccc(Br)cc1 11.2 µM
O=C(c1ccco1)N1CCN(C(=O)C2c3ccccc3Oc3ccccc32)CC1 8.91 µM
COc1cc(C2CC(=O)N3CN(Cc4ccccc4)CSC3=C2C#N)ccc1OCc1ccccc1 (centres undefined) 10 µM
CCOC(=O)c1c(C)oc2ccc(OCC(=O)N(CC)CC)cc12 11.2 µM
COc1ccccc1NC(=O)/C=C/C(N)=O 28.2 µM
Cn1c2c(c(=O)n(C)c1=O)C1c3ccccc3OCC1C(C)(C)O2 (centres undefined) 28.2 µM
CN(CCC1CCOCC1)Cc1cn[nH]c1-c1ccc(-c2ccccc2)cc1 10 µM
CCSC1=C(C#N)C(=O)n2c1cc1c2CCCC1 4.47 µM

Potency, inactive and 22.4 µM (active):
C[C@@H](C(=O)Nc1ccc2ccccc2c1)[C@@H]1C[C@@]1(C)[C@@H](NC(=O)c1cccnc1)c1ccccc1

Source: PubChem BioAssay AID1030 (National Center for Advancing Translational Sciences (NCATS), 2008)
